Test [1] deals with Cellular tumor antigen p53 (Homo sapiens) (UniProt P04637). The test is described as follows: TOX21_p53_BLA_p2_ratio: Tox21 HCT-116 p53 Agonism Beta-lactamase Assay, Ratio, Phase 2 (AID 2283592). The gist of the method: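 Ratio endpoint: beta-lactamase cleavage of CCF4-AM, blue (460 nm) over green (530 nm). HCT116 reporter line; 16 h treatment, 37C; substrate 2 h RT.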
A short description of test [2]: TOX21_p53_BLA_p3_viability: Viability Assessment in the Tox21 HCT-116 p53 Agonism Beta-lactamase Assay, Phase 3 (AID 2283593).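 Note: cells exposed to compound for 16 h before reading.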 The gist of the method: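 HCT-116 cells (4000/well) rested 5 h at 37C, then got DMSO compounds by pin tool (217-fold dilution) for 16 h at 37C, 5% CO2. After the bla read, CellTiter-Glo was added and luminescence read at 30 min, room temperature.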

Test [3] concerns the target Cellular tumor antigen p53 (Homo sapiens) (UniProt P04637). Put plainly: TOX21_p53_BLA_p3_ratio: Tox21 HCT-116 p53 Agonism Beta-lactamase Assay, Ratio, Phase 3 (AID 2283596). The gist of the method:
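Cells were seeded at 4000/well, rested 5 h at 37C, then dosed with DMSO compound solutions (217-fold dilution) for 16 h. CCF4-AM substrate was loaded for 2 h at room temperature, and the 460/530 nm emission ratio was fitted for gain of signal versus DMSO.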

For test [4] the target is unchanged. The test is described as follows: TOX21_p53_BLA_p5_ratio: Tox21 HCT-116 p53 Agonism Beta-lactamase Assay, Ratio, Phase 5 (AID 2283599). The essentials:
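HCT-116 cells carrying a p53-inducible beta-lactamase reporter were seeded at 4000 cells/well and dosed after 5 h with compound in DMSO (217-fold dilution). After 16 h at 37C, CCF4-AM substrate was added for 2 h, and the 460/530 nm emission ratio was scored as gain-of-signal versus DMSO.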

The nature of test [5]: TOX21_p53_BLA_p5_viability: Viability Assessment in the Tox21 HCT-116 p53 Agonism Beta-lactamase Assay, Phase 5 (AID 2283600). The gist of the method: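 Luciferase-coupled ATP quantitation of cells treated for 16 h (37C, 5% CO2) with test chemicals delivered in DMSO via a 217-fold dilution; 4000 cells/well; reagent incubated 30 min at room temperature before luminescence reading.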

Test [6] has as its target Cellular tumor antigen p53 (Homo sapiens) (UniProt P04637). Put plainly: TOX21_p53_BLA_p4_ratio: Tox21 HCT-116 p53 Agonism Beta-lactamase Assay, Ratio, Phase 4 (AID 2283601). The gist of the method: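 HCT116 cells carrying an inducible beta-lactamase reporter were plated at 4000 cells/well, rested 5 h, then exposed to compounds in DMSO (217-fold dilution) for 16 h at 37C. CCF4-AM substrate was loaded 2 h at room temperature; 460/530 nm emission ratio scored gain-of-signal versus DMSO.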

The nature of test [7]: TOX21_p53_BLA_p4_viability: Viability Assessment in the Tox21 HCT-116 p53 Agonism Beta-lactamase Assay, Phase 4 (AID 2283597).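 Note: hits lower the luminescence signal meaning cytotoxicity.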 The essentials:
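Cytotoxicity was inferred from loss of CellTiter-Glo luminescence. HCT116 cells had been dosed with compounds after 5 h plating, incubated 16 h at 37C and 5% CO2, and exposed to the CCF4-AM substrate for 2 h.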

Results filed as inconclusive are left out. The source made the active and inactive calls. Rule for the calls: active = hit-call score of the fitted dose curve at least 0.9, where 1 is the maximum; inconclusive = response in the unintended direction; inactive = score below 0.9.

Chain of Cellular tumor antigen p53 (Homo sapiens) (P04637 whole entry, looked up): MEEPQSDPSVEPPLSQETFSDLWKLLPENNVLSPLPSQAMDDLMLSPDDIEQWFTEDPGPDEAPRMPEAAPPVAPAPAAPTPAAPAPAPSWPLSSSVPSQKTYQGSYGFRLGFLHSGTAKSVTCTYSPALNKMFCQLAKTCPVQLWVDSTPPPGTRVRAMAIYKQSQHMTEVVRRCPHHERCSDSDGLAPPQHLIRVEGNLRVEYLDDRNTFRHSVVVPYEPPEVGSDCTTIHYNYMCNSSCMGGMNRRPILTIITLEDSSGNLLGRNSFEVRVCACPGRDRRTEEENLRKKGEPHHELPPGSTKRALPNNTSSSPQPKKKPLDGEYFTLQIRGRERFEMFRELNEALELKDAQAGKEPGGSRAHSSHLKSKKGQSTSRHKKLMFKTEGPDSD

As to `COc1cc2c3cc1Oc1cc(ccc1O)C[C@@H]1c4c(cc(OC)c(O)c4Oc4ccc(cc4)C[C@@H]3N(C)CC2)CC[N+]1(C)C`, the outcome in test [1], in test [2], in test [3], in test [4], in test [5] and in test [6] was inactive.
On to `CCOC(=O)c1ccccc1O`, for which the result in test [1], in test [2], in test [3], in test [4] and in test [5] was inactive.
For `C[C@]12CCC(=O)C=C1CC[C@@H]1[C@@H]2[C@@H](O)C[C@@]2(C)[C@H]1CC[C@]2(O)C(=O)COP(=O)(O)O`, the outcome in test [1], in test [2], in test [3], in test [4], in test [5] and in test [6] was inactive.
In the case of `O=Cc1c(Cl)cccc1Cl`, the result in test [1], in test [2], in test [3], in test [4], in test [5] and in test [6] was inactive.
In the case of `O=C(O)/C=C/c1ccc(Cn2ccnc2)cc1`, the result in test [1], in test [2], in test [3], in test [4], in test [5] and in test [6] was inactive.
As to `CCCCOC(=O)/C=C\C(=O)OCCCC`, the outcome in test [1], in test [2], in test [3], in test [4], in test [5] and in test [6] was inactive.
Consider `Oc1cn2c(n1)Nc1ccc(Cl)c(Cl)c1C2`, for which the outcome in test [1], in test [2], in test [3], in test [4], in test [5] and in test [6] was inactive.
Turning to `CCCCNc1ccc(C(=O)OCCN(C)C)cc1`, the outcome in test [1], in test [2], in test [3], in test [4], in test [5] and in test [6] was inactive.
With `N#Cc1c(F)cccc1F`, the outcome in test [1], in test [2], in test [3], in test [4], in test [5] and in test [6] was inactive.
In the case of `C=COCC(C)C`, the result in test [1], in test [2], in test [3] and in test [4] was inactive.
As to `CCC(CO)(CO)COCC(CC)(CO)CO`, the result in test [1], in test [2], in test [3], in test [4] and in test [5] was inactive.
On to `O=C(Oc1ccccc1)Oc1ccccc1`, for which the outcome in test [1], in test [2], in test [3], in test [4], in test [5] and in test [6] was inactive.
`Cn1nnc2c(C(N)=O)ncn2c1=O`: the result in test [1], in test [2], in test [3], in test [4], in test [5] and in test [6] was inactive.
Regarding `CCCCN(CCCC)CCCOC(=O)c1ccc(N)cc1`, the result in test [1], in test [2], in test [3], in test [4], in test [5] and in test [6] was inactive.
As for `CC(CCc1ccc(O)cc1)NCCc1ccc(O)c(O)c1` (stereo not given), the result in test [1], in test [2], in test [3] and in test [7] was inactive. For the same molecule, the AC50 in test [6] is 43.6 µM (active).
`Cc1ccc(O)c2ncccc12`: the outcome in test [1], in test [2], in test [3], in test [4] and in test [5] was inactive.

One may read the AC50 as the concentration giving half of the maximal activity seen.

The values above are taken from PubChem BioAssay (EPA / NIEHS).
